Experimental findings from PubChem BioAssay (NCI) are described below.

Test systems include NCI-H23 lung; NCI-H226 lung; NCI-H322M lung; HOP-62 NSCLC; NCI-H460 lung; HOP-92 NSCLC; NCI-H522 lung; A549/ATCC NSCLC; 786-0 renal; COLO 205 colon; DU-145 prostate; K-562 leukemia; MALME-3M melanoma; MDA-MB-231 breast; RXF 393 renal; SF-268 CNS; SF-295 CNS; SF-539 CNS; UACC-257 melanoma; M14 melanoma.
Common to all, as to assay: NCI-60 one-dose screen, 48 h (100 = growth as untreated, 0 = no growth, -100 = all killed)
Common to all, as to settings: 10 µM unless noted

About 83,000 compounds went through this panel and 20% of them were active in at least one assay; those are over-represented in the sample as a whole.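 Treatment: one concentration, 48 hours, 96-well format. Scoring: percent growth, with anything below 10 considered active.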 Unmarked numbers belong to inactive results. Calls of active or inactive are those of the source.

`COc1cccc(/C=C2\COc3ccc(O)cc3C2=O)c1`: the growth in the test with NCI-H23 lung was 93.7%; in the test with NCI-H226 lung, 105%; with NCI-H322M lung, 106%; with HOP-62 NSCLC it was 95%; with NCI-H460 lung, 99.6%; in the test with HOP-92 NSCLC, 91.9%. Also, the growth with NCI-H522 lung was 56.1%; in the test with A549/ATCC NSCLC, 87.4%; in the test with 786-0 renal, 78.3%; in the test on COLO 205 colon, 97.9%; with DU-145 prostate it was 89%; in the test with K-562 leukemia it was 5.52% (active). The growth in the test with MALME-3M melanoma was 91.1%; with MDA-MB-231 breast, 49.7%; in the test with RXF 393 renal, 105%; in the test on SF-268 CNS it was 91.1%; with SF-295 CNS, 103%; in the test on SF-539 CNS, 88.5%. In addition, the growth in the test on UACC-257 melanoma is 111%; in the test on M14 melanoma, 83.4%.

Take `COc1cc2c3c(c1O)-c1ccccc1[C@@H]1OC(=O)N(CC2)[C@H]31`: the growth in the test on NCI-H23 lung is 100%; with NCI-H226 lung it was 96.7%; in the test with NCI-H322M lung, 113%; with HOP-62 NSCLC, 104%; in the test with NCI-H460 lung, 100%; with HOP-92 NSCLC, 80.8%. In addition, the growth is 94% in the test on NCI-H522 lung; 97% in the test with A549/ATCC NSCLC; 102% in the test on 786-0 renal; 107% with COLO 205 colon; 120% with DU-145 prostate; 112% with K-562 leukemia. Also, the growth was 103% in the test on MALME-3M melanoma; 93.1% in the test on MDA-MB-231 breast; 97.6% in the test with RXF 393 renal; 104% in the test on SF-268 CNS; 103% in the test with SF-295 CNS; 108% in the test on SF-539 CNS. Moreover, the growth was 95.6% with UACC-257 melanoma and 103% with M14 melanoma.

For `CCCCCCCCn1ccc2cc(NC(=O)Cn3cc(CN4CCOCC4)nn3)ccc21`, the growth with NCI-H23 lung was 106%; in the test with NCI-H226 lung, 92.3%; in the test with NCI-H322M lung it was 96.8%; with HOP-62 NSCLC, 113%; in the test with NCI-H460 lung, 101%; in the test with HOP-92 NSCLC it was 70.4%. Moreover, the growth in the test with NCI-H522 lung was 90.4%; in the test with A549/ATCC NSCLC, 98.3%; in the test with 786-0 renal, 90.6%; with COLO 205 colon, 109%; with DU-145 prostate, 106%; in the test with K-562 leukemia, 89.1%. Further, the growth was 100% in the test on MALME-3M melanoma; 90.5% in the test with MDA-MB-231 breast; 91.9% in the test with RXF 393 renal; 106% with SF-268 CNS; 90.1% in the test on SF-295 CNS; 104% in the test on SF-539 CNS. Moreover, the growth in the test on UACC-257 melanoma was 104%; in the test with M14 melanoma it was 91%.

Consider `COc1ccc(-c2cc(-c3ccc(OC)cc3)nc(NCCCNc3ccnc4cc(Cl)ccc34)n2)cc1`, for which the growth in the test on NCI-H23 lung is 81.3%; with NCI-H226 lung, 70.5%; in the test with NCI-H322M lung, 98.4%; with HOP-62 NSCLC, 87.4%; in the test with NCI-H460 lung, -39.5% (active); with HOP-92 NSCLC it was 55.9%. In addition, the growth is 87.4% with NCI-H522 lung; 17.8% with A549/ATCC NSCLC; -88.6% (active) in the test with 786-0 renal; 2.44% (active) in the test with COLO 205 colon; -2.21% (active) with DU-145 prostate; -14.3% (active) in the test on K-562 leukemia. The growth with MALME-3M melanoma is -75.6% (active); with MDA-MB-231 breast, 76.7%; in the test with RXF 393 renal it was 24.2%; in the test on SF-268 CNS it was 85.3%; in the test with SF-295 CNS, 83.8%; in the test on SF-539 CNS it was 63.4%. The growth in the test with UACC-257 melanoma was 46.2%; in the test with M14 melanoma it was 33.3%.

On to `COc1ccc2nc(SCC(=O)Nc3ccccc3C)[nH]c2c1`, for which the growth is 101% in the test with NCI-H23 lung; 92.2% in the test on NCI-H226 lung; 90% in the test with NCI-H322M lung; 90% with HOP-62 NSCLC; 104% with NCI-H460 lung; 83.2% with HOP-92 NSCLC. The growth in the test on NCI-H522 lung was 87.9%; in the test with A549/ATCC NSCLC, 84%; in the test on 786-0 renal it was 99.9%; in the test on COLO 205 colon it was 113%; with DU-145 prostate it was 105%; in the test with K-562 leukemia it was 97.5%. Further, the growth was 96.9% in the test on MALME-3M melanoma; 98.6% in the test on MDA-MB-231 breast; 105% in the test with RXF 393 renal; 102% in the test with SF-268 CNS; 93% in the test on SF-295 CNS; 101% in the test with SF-539 CNS. The growth in the test with UACC-257 melanoma was 90%; in the test on M14 melanoma it was 101%.

On to `O=C1/C(=C/c2cccc([N+](=O)[O-])c2)COc2ccc(O)cc21`, for which the growth is 89.3% in the test on NCI-H23 lung; 111% with NCI-H226 lung; 89.8% in the test on NCI-H322M lung; 88.2% in the test on HOP-62 NSCLC; 92.4% in the test on NCI-H460 lung; 110% in the test on HOP-92 NSCLC. Besides, the growth with NCI-H522 lung is 8.12% (active); in the test with A549/ATCC NSCLC it was 89.2%; in the test with 786-0 renal, 14.7%; in the test on COLO 205 colon, 64.6%; with DU-145 prostate, 81.8%; with K-562 leukemia, 13.4%. The growth with MALME-3M melanoma is 76.6%; with MDA-MB-231 breast, 47.9%; in the test on RXF 393 renal, 107%; in the test on SF-268 CNS, 85.9%; with SF-295 CNS, 95.5%; in the test on SF-539 CNS, 70.6%. The growth in the test with UACC-257 melanoma was 97%; in the test with M14 melanoma, 55%.

Take `C=C1C(=O)O[C@H]2[C@H]1CC/C(Cn1cc(-c3cc(C(F)(F)F)cc(C(F)(F)F)c3)nn1)=C\CC[C@@]1(C)O[C@@H]21`: the growth in the test on NCI-H23 lung was -58.6% (active); in the test on NCI-H226 lung, -54.5% (active); in the test on NCI-H322M lung, -24.4% (active); in the test with HOP-62 NSCLC it was -78.6% (active); in the test on NCI-H460 lung, -59.2% (active); in the test on HOP-92 NSCLC, -95.1% (active). Also, the growth was -76.7% (active) in the test on NCI-H522 lung; -85.3% (active) in the test on A549/ATCC NSCLC; -86.5% (active) in the test with 786-0 renal; -60.4% (active) with COLO 205 colon; -90% (active) in the test on DU-145 prostate; -37.6% (active) with K-562 leukemia. Further, the growth is -88.5% (active) with MALME-3M melanoma; -75.7% (active) in the test on MDA-MB-231 breast; -90.9% (active) in the test on RXF 393 renal; -78.7% (active) with SF-268 CNS; -67.4% (active) with SF-295 CNS; -92.2% (active) in the test on SF-539 CNS. In addition, the growth in the test on UACC-257 melanoma was -85.3% (active); in the test with M14 melanoma, -70.3% (active).
